Reference: PubChem BioAssay
A number with no mark means an inactive call. Where a call stands in place of a potency, no number is given. For some assays here: Potency and affinity values are given separately. Active and inactive are the calls of the source. Unless noted, how the calls were made is not given here.

Columns and labels:
[1] = antimalarial activity against Dd2 strain (AID 2302;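 active means growth inhibition above 50% at the single 2 µM test dose, taken to imply half-maximal potency below 2 µM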); conditions: P. falciparum Dd2 in RBCs, LDH growth readout, 72 h; at 2 µM; stronger effect = higher value
[2] = target: L-lactate dehydrogenase (Plasmodium falciparum (isolate CDC / Honduras)) (UniProt Q27743); test: PfLDH activity inhibition – cell lysate, 3D7 strain, counter-screen for P. falciparum growth inhibition project (AID 2304); conditions: P. falciparum 3D7 crude extract, LDH APAD/NBT absorbance; at 2 µM; stronger effect = higher value
[3] = inhibition of 3D7 malaria parasite growth – strain 3D7 (AID 2306); conditions: P. falciparum 3D7 erythrocytic growth, LDH absorbance, 72 h; at 2 µM; stronger effect = higher value
[4] = target: Calcium-dependent protein kinase 1 (Plasmodium falciparum (isolate 3D7)) (UniProt P62344); test: PfCDPK1 kinase inhibitors, biochemical, TCAMS library (AID 1159585; cut-off not given, nearly all actives have IC50 up to about 0.98 µM;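 further: inhibitors leave more ATP so luminescence rises with inhibition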); conditions: recombinant PfCDPK1, Kinase-Glo ATP depletion luminescence
[5] = target: Plasmodium falciparum protein kinase 6 (PK6, PF3D7_1337100) (UniProt Q8IDW1); test: PfPK6 kinase inhibitors, biochemical, TCAMS library (AID 1159586); conditions: recombinant PfPK6, Kinase-Glo ATP depletion luminescence
[6] = target: Protein kinase 7 (PK7), Plasmodium falciparum 3D7 (PF3D7_0213400) (UniProt Q7YTF7); test: inhibition of Plasmodium PK7 catalytic activity – biochemical, TCAMS antimalarial set, Kinase-Glo luminescence (AID 1159587); conditions: recombinant PfPK7, Kinase-Glo ATP depletion luminescence
[7] = target: Calcium-dependent protein kinase 4 (Plasmodium falciparum (isolate 3D7)) (UniProt Q8IBS5); test: PfCDPK4 kinase inhibitors, biochemical, TCAMS library (AID 1159588; cut-off not given, nearly all actives have IC50 up to about 0.91 µM); conditions: recombinant PfCDPK4, Kinase-Glo ATP depletion luminescence
Chain of Calcium-dependent protein kinase 4 (Plasmodium falciparum (isolate 3D7)) (Q8IBS5 whole entry, looked up): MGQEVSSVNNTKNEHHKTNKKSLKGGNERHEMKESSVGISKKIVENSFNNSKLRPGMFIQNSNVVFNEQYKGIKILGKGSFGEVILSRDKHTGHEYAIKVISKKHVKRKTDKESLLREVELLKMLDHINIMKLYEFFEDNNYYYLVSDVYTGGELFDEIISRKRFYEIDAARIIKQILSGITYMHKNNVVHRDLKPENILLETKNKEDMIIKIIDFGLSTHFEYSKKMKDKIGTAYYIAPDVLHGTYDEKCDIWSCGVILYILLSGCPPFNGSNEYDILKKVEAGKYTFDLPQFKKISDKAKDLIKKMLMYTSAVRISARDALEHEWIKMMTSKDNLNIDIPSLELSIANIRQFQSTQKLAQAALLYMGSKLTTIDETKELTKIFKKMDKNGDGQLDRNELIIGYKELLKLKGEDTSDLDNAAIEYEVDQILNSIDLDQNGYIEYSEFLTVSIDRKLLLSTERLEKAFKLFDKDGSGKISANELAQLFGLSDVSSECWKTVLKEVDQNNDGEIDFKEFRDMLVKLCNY

Chain of Protein kinase 7 (PK7), Plasmodium falciparum 3D7 (PF3D7_0213400) (Q7YTF7 1-343): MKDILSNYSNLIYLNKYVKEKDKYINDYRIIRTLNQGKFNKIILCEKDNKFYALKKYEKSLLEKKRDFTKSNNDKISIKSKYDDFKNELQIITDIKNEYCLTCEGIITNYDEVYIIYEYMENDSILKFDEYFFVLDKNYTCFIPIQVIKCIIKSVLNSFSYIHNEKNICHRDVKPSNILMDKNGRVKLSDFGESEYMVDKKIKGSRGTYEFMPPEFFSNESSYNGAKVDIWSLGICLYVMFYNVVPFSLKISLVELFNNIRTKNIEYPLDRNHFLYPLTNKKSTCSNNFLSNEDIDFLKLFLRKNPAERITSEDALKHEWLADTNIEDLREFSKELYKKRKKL
Chain of L-lactate dehydrogenase (Plasmodium falciparum (isolate CDC / Honduras)) (Q27743 whole entry, looked up): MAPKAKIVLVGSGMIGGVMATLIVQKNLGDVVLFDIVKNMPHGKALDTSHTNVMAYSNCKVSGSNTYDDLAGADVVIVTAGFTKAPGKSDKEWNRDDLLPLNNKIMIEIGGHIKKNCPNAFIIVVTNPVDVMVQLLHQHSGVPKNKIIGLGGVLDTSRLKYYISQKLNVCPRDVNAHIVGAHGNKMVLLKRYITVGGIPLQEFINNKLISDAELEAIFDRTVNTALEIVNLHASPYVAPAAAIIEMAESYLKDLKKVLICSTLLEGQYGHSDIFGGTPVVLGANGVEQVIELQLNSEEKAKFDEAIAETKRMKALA
Chain of Plasmodium falciparum protein kinase 6 (PK6, PF3D7_1337100) (Q8IDW1 1-305): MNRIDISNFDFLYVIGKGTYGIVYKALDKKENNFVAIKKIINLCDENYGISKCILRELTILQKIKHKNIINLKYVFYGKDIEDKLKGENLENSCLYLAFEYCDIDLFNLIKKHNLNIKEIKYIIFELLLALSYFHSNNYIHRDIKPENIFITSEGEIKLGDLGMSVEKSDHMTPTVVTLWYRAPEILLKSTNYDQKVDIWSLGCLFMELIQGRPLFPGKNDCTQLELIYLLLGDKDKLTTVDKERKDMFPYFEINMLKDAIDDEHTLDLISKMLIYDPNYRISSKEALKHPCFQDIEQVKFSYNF
Chain of Calcium-dependent protein kinase 1 (Plasmodium falciparum (isolate 3D7)) (P62344 whole entry, looked up): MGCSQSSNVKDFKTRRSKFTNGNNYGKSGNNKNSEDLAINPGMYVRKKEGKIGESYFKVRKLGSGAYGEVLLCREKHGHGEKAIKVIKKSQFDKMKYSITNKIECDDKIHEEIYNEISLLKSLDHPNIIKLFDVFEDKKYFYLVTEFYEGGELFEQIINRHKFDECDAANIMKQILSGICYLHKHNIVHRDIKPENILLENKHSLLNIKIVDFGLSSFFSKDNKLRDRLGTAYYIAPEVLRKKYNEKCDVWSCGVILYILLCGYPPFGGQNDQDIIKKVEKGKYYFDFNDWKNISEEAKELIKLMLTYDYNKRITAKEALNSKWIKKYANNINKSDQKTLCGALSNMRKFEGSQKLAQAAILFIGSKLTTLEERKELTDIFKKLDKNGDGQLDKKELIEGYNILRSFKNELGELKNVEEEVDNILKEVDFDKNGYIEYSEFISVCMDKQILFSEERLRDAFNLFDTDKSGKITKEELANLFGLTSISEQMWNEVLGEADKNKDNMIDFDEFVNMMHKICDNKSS

Row | Compound | growth inhibition [1] | inhibition [2] | growth inhibition [3] | outcome [4] | outcome [5] | outcome [6] | outcome [7]
1 | CCCCNCc1ccc(OCc2cccc(COc3ccc(CNCCCC)cc3I)c2)c(I)c1 | 13% | 6% | 87% (active) | inactive | inactive | inactive | inactive
2 | CCC1=C(C[C@H]2NCCc3cc(OC)c(OC)cc32)C[C@H]2c3cc(OC)c(OC)cc3CCN2C1 | 100% (active) | -2% | 102% (active) | inactive | inactive | inactive | inactive
3 | CC(C)(C)c1ccc(-c2nc3c(ccc4nc(N)nc(N)c43)[nH]2)cc1 | 101% (active) | 1% | 100% (active) | inactive | inactive | inactive | inactive
4 | C=CCOc1ccc(Cc2cnc(N)nc2N)cc1CCC | -1% | -1% | 93% (active) | inactive | inactive | inactive | inactive
5 | CCCCCCCCCC(=O)NCC1CC(Br)=NO1 (stereo unspecified) | 42% | -7% | 87% (active) | inactive | inactive | inactive | inactive
6 | CCOc1cc(Cc2cnc(N)nc2N)ccc1OC | -4% | -1% | 88% (active) | inactive | inactive | inactive | inactive
7 | CC(C)Cn1ccc2c3c(N)nc(N)nc3ccc21 | 96% (active) | 1% | 96% (active) | inactive | inactive | inactive | inactive
8 | Cc1ccc2ccncc2c1N | 4% | -6% | 96% (active) | inactive | inactive | inactive | inactive
9 | CC(CN=C(N)c1cccc(C(N)=NCC(C)Oc2cccc(C3CCCCC3)c2)n1)Oc1cccc(C2CCCCC2)c1 (stereo unspecified) | 31% | 2% | 90% (active) | inactive | inactive | inactive | inactive
10 | CC(C)(C)OC(=O)N[C@@H](CS(=O)(=O)CCN=C(N)COCc1ccccc1)C(=O)OC(C)(C)C | 76% (active) | 4% | 88% (active) | inactive | inactive | inactive | inactive
11 | O=C(NCCCCN1CCN(c2nsc3ccccc23)CC1)c1ccccc1C(=O)NCCCCN1CCN(c2nsc3ccccc23)CC1 | 22% | -8% | 100% (active) | inactive | inactive | inactive | inactive
12 | CN(C)S(=O)(=O)n1ncc2c3c(N)nc(N)nc3ccc21 | 0% | -4% | 96% (active) | inactive | inactive | inactive | inactive
13 | CCCCCCOc1ccc2ccccc2c1CNCCCCCCNCc1c(OCCCCCC)ccc2ccccc12 | 55% (active) | 6% | 85% (active) | inactive | inactive | inactive | inactive
14 | N=C(N)c1ccc2[nH]c(-c3cc4cc(C(=N)N)ccc4o3)cc2c1 | 87% (active) | 5% | 94% (active) | inactive | inactive | inactive | inactive
15 | Cc1c(C(C)(C)C)ccc2nc(N)nc(N)c12 | -2% | -1% | 89% (active) | inactive | inactive | inactive | inactive
16 | Nc1nc(N)c2c3c(ccc2n1)CCC3 | 2% | -3% | 92% (active) | inactive | inactive | inactive | inactive
17 | Nc1nc(N)c2c(Oc3ccc(Cl)c(Cl)c3)cccc2n1 | 22% | -5% | 95% (active) | inactive | inactive | inactive | inactive
18 | CC1CCN(Cc2c(O)ccc3c(CN4CCC(C)CC4)c(O)ccc23)CC1 | 86% (active) | -3% | 102% (active) | inactive | inactive | inactive | inactive
19 | Nc1nc(N)c2c(ccc3c2ccn3Cc2ccc3c(c2)OCO3)n1 | 95% (active) | -3% | 100% (active) | inactive | inactive | inactive | inactive
20 | CCn1c(O)c(N=NC(=S)N2CCCC2)c2ccccc21 | 9% | 4% | 91% (active) | inactive | inactive | inactive | inactive
21 | CCc1cccc(-c2cc(=N)n(C)c3nc(N)[nH]c(=O)c23)c1 | 28% | 3% | 85% (active) | inactive | inactive | inactive | inactive
22 | COc1ccc2c(CNCCCCCCNCc3c(OC)ccc4cc(OC)ccc34)c(OC)ccc2c1 | 79% (active) | -7% | 101% (active) | inactive | inactive | inactive | inactive
23 | Nc1nc(N)c(-c2ccccc2)c(=O)[nH]1 | -5% | 0% | 83% (active) | inactive | inactive | inactive | inactive
